Experimental findings from PubChem BioAssay (NCATS) are described below.

The target in assay [1] is Cytochrome P450 2C9 (Homo sapiens) (UniProt P11712). Description: qHTS Assay for Inhibitors and Substrates of Cytochrome P450 2C9 (AID 883). Note: nearly all actives have a fitted effect of over 60% in size. Note: potency is the fitted concentration of half-maximal effect. A digest of the protocol: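 A luminogenic readout tracked human CYP2C9 (10nM) converting deoxyluciferin (100uM, at KM) in 25mM KPO4 during 60 min at 37C with regenerated NADPH. Values normalized to 57uM sulphaphenazole as complete inhibition.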
Background: qHTS replaces the single test concentration by a dilution series.

Assay [2] can be described thus: qHTS assay for small molecule antagonists of peroxisome proliferator-activated receptor delta signaling (AID 588535; active = well fitted inhibition curve with a large enough effect in the signal ratio, with a control signal flat, not every such curve was filed as active; the % refers to the signal ratio; note: potency is the fitted concentration of half-maximal effect;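 for max response: cells co-treated with a PPAR-delta agonist as stimulator during compound exposure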). As to conditions: HEK293T PPARd-UAS-bla, beta-lactamase FRET ratio, 18 h; 460 nm channel. A digest of the protocol: (§1)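 GeneBLAzer PPAR-delta-UAS-bla HEK293T cells in medium with 2% charcoal/dextran FBS were preincubated 5 hrs at 37 C, then given compounds, incubated 18 hrs at 37 C, and read by CCF4 beta-lactamase fluorescence; IC50 from Hill fits.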

Assay [3] addresses Peroxisome proliferator-activated receptor delta (Homo sapiens) (UniProt Q03181). The assay is described as above. The gist of the method:
as §1

Assay [4] has as its target Peroxisome proliferator-activated receptor gamma (Homo sapiens) (UniProt P37231). Description: qHTS assay for small molecule agonists of peroxisome proliferator-activated receptor gamma signaling (AID 588536; active = well fitted curve in the direction sought with a large enough effect in the signal ratio, with a control signal flat, not every such curve was filed as active; the % refers to the signal ratio;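 note: 0% = DMSO basal wells and 100% = rosiglitazone at 2 µM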). A digest of the protocol: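 GeneBLAzer PPAR-gamma-UAS-bla HEK293 cells in 1% charcoal/dextran-treated FBS medium were treated 16 h at 37 C with compounds. Beta-lactamase activity was read by CCF4 ratio (460/530 nm). Response was normalized to 2 uM rosiglitazone (100%) and DMSO, then Hill-fitted for EC50 and efficacy.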

The target of assay [5] is Vitamin D3 receptor (Homo sapiens) (UniProt P11473). In words: qHTS assay for small molecule antagonists of vitamin D receptor signaling (AID 588541; calls by dose curve;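 note: receptor activated by calcitriol during compound treatment; series mostly up to about 77 µM; % is set by controls: 0 for no effect and ±100 for the full control effect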). A digest of the protocol:
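VDR-UAS-bla HEK293T cells (2000/well, 2% charcoal-stripped FBS) were treated with titrated compounds plus 1-alpha,25-dihydroxyvitamin D3 (50 nM or 3 nM final) for 16 h at 37 C. CCF4 beta-lactamase fluorescence was read; Hill fits gave IC50.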

A short description of assay [6]: qHTS assay for small molecule agonists of retinoid X receptor alpha signaling (AID 588544; calls by dose curve). As to conditions: HEK293T RXRa-UAS-bla, beta-lactamase reporter, 18 h; 530 nm emission.
Assay [7] concerns the target Retinoic acid receptor RXR-alpha (Homo sapiens) (UniProt P19793). The description is as above.
Assay [8] has as its target Thyroid hormone receptor beta (Homo sapiens) (UniProt P10828). In words: qHTS assay for small molecule agonists of thyroid hormone receptor beta signaling (AID 588545; calls by dose curve). The gist of the method: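 Cells (2500/well) were seeded, incubated 4 hrs at 37 C, dosed with a compound series, incubated 18 hrs, loaded with CCF4 dye for 2 hrs at RT, then read for fluorescence. Data were scaled between DMSO (0%) and 10 nM T3 (100%).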

Assay [9] has as its target Retinoic acid receptor RXR-alpha (Homo sapiens) (UniProt P19793). In words: qHTS assay for small molecule antagonists of retinoid X receptor alpha signaling (AID 588546; active = well fitted inhibition curve with a large enough effect in the signal ratio, with a control signal flat, not every such curve was filed as active; the % refers to the signal ratio; note: % is set by controls: 0 for no effect and ±100 for the full control effect). The conditions noted are these: HEK293T RXRa-UAS-bla, beta-lactamase ratio, antagonist mode. The gist of the method: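 Beta-lactamase reporter inhibition, read as CCF4 fluorescence ratio (ex 405, em 460/530 nm) after 2 h at RT. HEK293T UAS-bla cells, 2500/well, were stimulated with 9-cis-RA at 500 or 100 nM final alongside test compound for 18 h at 37 C.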

Assay [10] deals with Peroxisome proliferator-activated receptor alpha (Homo sapiens) (UniProt Q07869). Description: qHTS assay for small molecule agonists of the peroxisome proliferator-activated receptor alpha (PPARalpha) signaling pathway (AID 651778). Note: % of control where 0% means no effect. The conditions noted are these: PathHunter PPARalpha complementation, chemiluminescence, 6 h; stronger effect = higher value. A digest of the protocol:
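Cells plated at 2,000/well and held overnight at 37 C, 5% CO2, then compound added by pin tool for 6 hr; after PathHunter detection reagent and 60 min at room temperature, chemiluminescence from enzyme complementation was read.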

A short description of assay [11]: qHTS assay for cell viability of HEK293 cells (AID 743288). Note: nearly all actives have a fitted effect of over 50% in size. Note: potency is the fitted concentration of half-maximal effect. As to conditions: ATP luminescence (CellTiter-Glo), 18 h; max response: stronger effect = lower value. The gist of the method:
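Parental HEK293 cells were seeded at 2,000 cells/well, rested at least 5 h at 37 C, then exposed to compounds in DMSO for 18 h at 37 C. Viability was read as ATP-dependent luciferase luminescence after 30 min at room temperature.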

Assay [12] has as its target Alpha-galactosidase (Coffea arabica) (UniProt Q42656). In words: Counterscreen for Glucocerebrosidase Inhibitors: qHTS Assay for Coffee Bean alpha-Galactosidase at pH 4.5 (AID 957).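 Note: series mostly up to about 77 µM; plate controls were enzyme alone for no effect and no enzyme for full effect.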 A digest of the protocol: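 AC50 values derive from Hill-equation modeling of concentration-response data, normalized to no-enzyme and full-activity controls. The pH 4.5 citrate assay used 2 nM coffee bean enzyme and 80 uM fluorogenic substrate for 20 min.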
Background: Counterscreens check selectivity or assay interference.

For assay [13] the target is unchanged. Description: Counterscreen for Glucocerebrosidase Inhibitors: qHTS Assay for Coffee Bean alpha-Galactosidase at pH 5.9 (AID 998).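 Note: plate controls were uninhibited enzyme for no effect and no-enzyme basal signal for full effect.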 A digest of the protocol:
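Green coffee bean enzyme (2 nM final) was incubated with compounds (0.7 nM–77 uM) and 4-methylumbelliferyl alpha-D-galactopyranoside (80 uM) in citrate buffer pH 5.9, 20 min at room temperature. High-pH stop; fluorescence 365/440 nm; AC50 from Hill fits.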

Assay [14] has as its target ATP-dependent 6-phosphofructokinase (Trypanosoma brucei brucei) (UniProt O15648). Description: qHTS Assay to Find Inhibitors of T. brucei phosphofructokinase: hit validation (AID 492961).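 Note: luminescence reports ADP formed as PFK phosphorylates fructose-6-phosphate with ATP; series mostly up to about 51 µM; % is set by controls: 0 for no effect and ±100 for the full control effect.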 The gist of the method: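 Percent activity derived from corrected luminescence, normalized between 0x and 1x enzyme controls, then fitted to concentration-response curves. Conditions: 1.25 nM PFK, 0.1 mM ATP, 0.5 mM F6P, 45 min RT.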

Assay [15] concerns the target Guanine nucleotide-binding protein G(i) subunit alpha-1 (Homo sapiens) (UniProt P63096). In words: qHTS Assay for Inhibitors of RGS12 GoLoco Motif Activity (Green Fluorophore) (AID 879).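 Note: 0% = labeled peptide with Gαi1 and full inhibition = labeled peptide alone without protein; negative values mean loss of peptide binding seen as reduced polarization.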 A digest of the protocol: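 Fluorescence polarization assay: 50 nM Gαi1 with 10 nM FITC-labeled RGS12 GoLoco peptide in 10 mM Tris pH 7.5, 150 mM NaCl, 0.1 mM GDP, 0.05% NP40, 10 min at room temperature with compound.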

Assay [16] can be described thus: qHTS Assay for Identification of Small Molecule Agonists for Thrombopoietin (TPO) Signaling Pathway (AID 917). Note: % is set by controls: 0 for no effect and ±100 for the full control effect. A digest of the protocol:
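Murine Ba/F3 cells stably expressing human TPO receptor and a Glycoprotein IIb promoter–luciferase reporter were IL-3-starved overnight, then treated with compounds plus TPO (26 pM final, its EC50) for 24 hrs at 37 C; luminescence was read.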

Assay [17] has as its target Pyruvate kinase (Leishmania mexicana) (UniProt Q27686). Description: qHTS Validation Assay for Inhibitors of Leishmania Mexicana Pyruvate Kinase (AID 945).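 Note: 0% = DMSO only neutral control wells.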 A digest of the protocol: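 The enzyme is a highly purified E451W mutant of LmPYK used at 0.2 nM. It converts 0.5 mM PEP and 0.1 mM ADP over 1 h at room temperature; product ATP is quantified by luciferase luminescence relative to DMSO controls.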

Assay [18] concerns the target Pyruvate kinase PKM (Homo sapiens) (UniProt P14618). Description: qHTS Assay for Activators of Human Muscle Pyruvate Kinase (AID 954; active = well fitted curve in the direction sought with a large enough effect, not every such curve was filed as active;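 note: 0% = uninhibited enzyme and -100% = no enzyme or full thiadiazolimine inhibition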). The gist of the method: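 Purified human PKM2 (0.1 nM) with 0.5 mM PEP (Km) and 0.1 mM ADP in 50 mM imidazole pH 7.2, KCl, MgCl2, 1 h at room temperature; ATP formed read by coupled luciferase luminescence. Normalized to no-enzyme/110 uM thiadiazolimine inhibition; 0.3 nM enzyme column for activation.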

The target of assay [19] is Alpha-galactosidase A (Homo sapiens) (UniProt P06280). Description: Counterscreen for Glucocerebrosidase Inhibitors: qHTS Assay for Human alpha-Galactosidase at pH 4.5 (AID 992). Note: 0% is about no effect. The gist of the method:
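Human enzyme (2 nM) with 80 uM 4-methylumbelliferyl alpha-D-galactopyranoside in 50 mM citric acid, 0.005% Tween-20, pH 4.5, 20 min at room temperature. Compounds 0.7 nM–77 uM; fluorescence Ex 365/Em 440 after pH 10 stop; AC50 from Hill fits.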

Assay [20] addresses alpha-glucosidase (Oryza sativa, rice) (UniProt Q653V4). In words: Counterscreen for Glucocerebrosidase Inhibitors: qHTS Assay for Rice alpha-Glucosidase at pH 5.0 (AID 997).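 Note: 0% = full activity with enzyme and -100% = basal without enzyme.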 A digest of the protocol: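 Rice alpha-glucosidase (4 nM final) with 400 uM 4-methylumbelliferyl-alpha-D-glucopyranoside in citrate buffer pH 5.0, 20 min at room temperature, stopped at pH 10; fluorescence 365/440 nm, compounds 0.7 nM–77 uM, AC50 from Hill fits.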

SMILES strings stand for the structures. Several values for one entry are separate records, joined by “and”; a condition that tells them apart may be missing. Equal values may be shown once. Results filed as inconclusive are left out. Activity calls are given as the source filed them. Unless noted, calls come from the whole dose curve; as a rule, active = well fitted curve in the direction sought with a large enough effect; inconclusive = small, poorly fitted or top-dose-only effect, or another doubt; inactive = no such curve, though single readings can be large; an effect the other way counts as inactive or inconclusive.

Peroxisome proliferator-activated receptor alpha (Homo sapiens), sequence (Q07869 whole entry, looked up): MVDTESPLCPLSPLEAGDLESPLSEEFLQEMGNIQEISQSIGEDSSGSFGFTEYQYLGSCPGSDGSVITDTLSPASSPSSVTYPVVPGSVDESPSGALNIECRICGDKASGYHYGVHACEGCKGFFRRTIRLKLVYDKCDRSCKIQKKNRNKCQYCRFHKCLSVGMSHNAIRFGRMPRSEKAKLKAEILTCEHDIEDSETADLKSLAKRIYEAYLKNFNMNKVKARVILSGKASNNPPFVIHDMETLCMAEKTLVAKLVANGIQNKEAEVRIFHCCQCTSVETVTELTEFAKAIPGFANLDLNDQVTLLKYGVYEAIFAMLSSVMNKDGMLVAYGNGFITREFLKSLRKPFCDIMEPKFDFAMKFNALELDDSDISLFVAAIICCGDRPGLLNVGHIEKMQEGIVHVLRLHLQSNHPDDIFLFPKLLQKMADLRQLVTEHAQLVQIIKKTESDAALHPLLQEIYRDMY
Peroxisome proliferator-activated receptor delta (Homo sapiens), sequence (Q03181 whole entry, looked up): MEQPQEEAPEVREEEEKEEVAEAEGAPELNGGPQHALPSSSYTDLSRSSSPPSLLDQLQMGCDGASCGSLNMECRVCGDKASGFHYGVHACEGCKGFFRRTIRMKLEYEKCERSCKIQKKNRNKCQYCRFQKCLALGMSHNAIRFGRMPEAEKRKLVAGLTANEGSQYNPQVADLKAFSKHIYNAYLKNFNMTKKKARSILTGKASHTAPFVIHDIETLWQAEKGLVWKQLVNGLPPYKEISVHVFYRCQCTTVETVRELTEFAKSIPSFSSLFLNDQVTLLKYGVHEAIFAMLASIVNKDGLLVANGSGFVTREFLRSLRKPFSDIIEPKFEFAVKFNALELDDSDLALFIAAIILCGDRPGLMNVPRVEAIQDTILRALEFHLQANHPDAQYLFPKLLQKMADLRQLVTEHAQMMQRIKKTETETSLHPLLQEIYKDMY
Retinoic acid receptor RXR-alpha (Homo sapiens), sequence (P19793 whole entry, looked up): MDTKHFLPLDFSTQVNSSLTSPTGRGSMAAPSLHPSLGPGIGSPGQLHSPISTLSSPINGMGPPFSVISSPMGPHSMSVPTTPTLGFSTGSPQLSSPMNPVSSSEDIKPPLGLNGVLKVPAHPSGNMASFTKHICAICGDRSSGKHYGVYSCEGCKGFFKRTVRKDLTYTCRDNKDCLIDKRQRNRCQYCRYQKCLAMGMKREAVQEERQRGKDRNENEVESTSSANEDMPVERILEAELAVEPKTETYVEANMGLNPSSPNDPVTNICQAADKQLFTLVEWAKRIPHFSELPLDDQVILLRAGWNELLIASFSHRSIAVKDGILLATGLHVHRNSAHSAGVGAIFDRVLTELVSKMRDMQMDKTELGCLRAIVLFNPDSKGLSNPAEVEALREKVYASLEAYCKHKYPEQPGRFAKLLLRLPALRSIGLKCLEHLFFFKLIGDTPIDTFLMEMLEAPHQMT
Alpha-galactosidase (Coffea arabica), sequence (Q42656 whole entry, looked up): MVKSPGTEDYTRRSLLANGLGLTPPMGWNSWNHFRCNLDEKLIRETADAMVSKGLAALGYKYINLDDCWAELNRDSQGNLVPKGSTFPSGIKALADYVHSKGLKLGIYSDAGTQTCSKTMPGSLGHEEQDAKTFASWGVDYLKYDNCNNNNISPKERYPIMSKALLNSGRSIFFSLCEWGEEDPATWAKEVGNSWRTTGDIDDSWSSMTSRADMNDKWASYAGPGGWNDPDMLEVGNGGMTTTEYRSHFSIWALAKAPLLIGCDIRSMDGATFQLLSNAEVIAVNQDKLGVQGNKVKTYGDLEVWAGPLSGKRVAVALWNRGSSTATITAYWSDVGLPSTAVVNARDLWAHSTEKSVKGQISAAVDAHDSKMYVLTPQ
Peroxisome proliferator-activated receptor gamma (Homo sapiens), sequence (P37231 whole entry, looked up): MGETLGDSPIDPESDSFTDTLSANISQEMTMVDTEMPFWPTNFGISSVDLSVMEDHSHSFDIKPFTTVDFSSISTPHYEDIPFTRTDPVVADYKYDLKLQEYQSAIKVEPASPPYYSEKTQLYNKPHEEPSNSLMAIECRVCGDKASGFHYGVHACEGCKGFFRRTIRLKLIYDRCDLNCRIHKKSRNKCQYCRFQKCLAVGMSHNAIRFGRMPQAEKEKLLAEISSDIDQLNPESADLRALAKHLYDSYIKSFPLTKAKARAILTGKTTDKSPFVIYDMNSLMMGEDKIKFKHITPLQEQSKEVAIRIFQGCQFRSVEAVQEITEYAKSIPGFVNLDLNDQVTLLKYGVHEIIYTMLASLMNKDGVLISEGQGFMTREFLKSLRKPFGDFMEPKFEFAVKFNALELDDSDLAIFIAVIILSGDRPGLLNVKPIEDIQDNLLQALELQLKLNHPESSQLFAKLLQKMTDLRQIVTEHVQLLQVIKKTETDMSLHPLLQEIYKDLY
Cytochrome P450 2C9 (Homo sapiens), sequence (P11712 whole entry, looked up): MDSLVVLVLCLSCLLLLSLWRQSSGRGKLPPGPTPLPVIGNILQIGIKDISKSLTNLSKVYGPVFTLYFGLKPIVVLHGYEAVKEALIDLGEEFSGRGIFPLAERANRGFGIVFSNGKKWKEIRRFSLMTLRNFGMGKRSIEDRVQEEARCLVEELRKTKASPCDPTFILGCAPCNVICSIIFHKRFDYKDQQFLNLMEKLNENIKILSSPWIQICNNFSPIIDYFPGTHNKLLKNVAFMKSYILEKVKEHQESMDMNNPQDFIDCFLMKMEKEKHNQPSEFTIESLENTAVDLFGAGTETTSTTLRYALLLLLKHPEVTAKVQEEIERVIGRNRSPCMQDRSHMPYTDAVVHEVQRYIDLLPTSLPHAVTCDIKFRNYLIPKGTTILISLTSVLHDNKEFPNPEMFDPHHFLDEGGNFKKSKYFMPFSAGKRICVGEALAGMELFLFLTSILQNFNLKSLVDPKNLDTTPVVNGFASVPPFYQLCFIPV
Vitamin D3 receptor (Homo sapiens), sequence (P11473 whole entry, looked up): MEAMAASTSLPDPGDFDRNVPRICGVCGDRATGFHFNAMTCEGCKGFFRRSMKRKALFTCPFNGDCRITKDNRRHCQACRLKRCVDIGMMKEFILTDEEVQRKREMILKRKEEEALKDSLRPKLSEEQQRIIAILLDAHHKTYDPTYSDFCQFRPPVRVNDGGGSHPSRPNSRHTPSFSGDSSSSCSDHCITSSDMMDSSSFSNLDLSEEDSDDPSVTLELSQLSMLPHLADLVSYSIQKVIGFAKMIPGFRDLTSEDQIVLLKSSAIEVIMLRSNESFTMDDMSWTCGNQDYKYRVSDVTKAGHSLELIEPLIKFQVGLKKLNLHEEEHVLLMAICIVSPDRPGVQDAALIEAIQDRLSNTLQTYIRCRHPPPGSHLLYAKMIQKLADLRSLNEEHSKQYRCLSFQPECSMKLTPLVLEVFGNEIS
Thyroid hormone receptor beta (Homo sapiens), sequence (P10828 whole entry, looked up): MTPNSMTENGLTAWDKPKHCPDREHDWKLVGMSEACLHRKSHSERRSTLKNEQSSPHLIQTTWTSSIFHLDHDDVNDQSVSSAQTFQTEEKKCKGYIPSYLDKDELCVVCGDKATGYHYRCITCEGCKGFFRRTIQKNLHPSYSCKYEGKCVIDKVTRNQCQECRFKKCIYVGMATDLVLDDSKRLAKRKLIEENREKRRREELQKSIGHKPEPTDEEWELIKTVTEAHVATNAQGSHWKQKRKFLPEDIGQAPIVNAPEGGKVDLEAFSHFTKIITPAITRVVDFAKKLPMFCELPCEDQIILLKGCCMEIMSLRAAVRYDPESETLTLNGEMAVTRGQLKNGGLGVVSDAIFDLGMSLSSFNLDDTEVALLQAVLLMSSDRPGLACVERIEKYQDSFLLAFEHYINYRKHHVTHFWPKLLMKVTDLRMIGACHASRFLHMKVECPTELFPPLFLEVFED
ATP-dependent 6-phosphofructokinase (Trypanosoma brucei brucei), sequence (O15648 whole entry, looked up): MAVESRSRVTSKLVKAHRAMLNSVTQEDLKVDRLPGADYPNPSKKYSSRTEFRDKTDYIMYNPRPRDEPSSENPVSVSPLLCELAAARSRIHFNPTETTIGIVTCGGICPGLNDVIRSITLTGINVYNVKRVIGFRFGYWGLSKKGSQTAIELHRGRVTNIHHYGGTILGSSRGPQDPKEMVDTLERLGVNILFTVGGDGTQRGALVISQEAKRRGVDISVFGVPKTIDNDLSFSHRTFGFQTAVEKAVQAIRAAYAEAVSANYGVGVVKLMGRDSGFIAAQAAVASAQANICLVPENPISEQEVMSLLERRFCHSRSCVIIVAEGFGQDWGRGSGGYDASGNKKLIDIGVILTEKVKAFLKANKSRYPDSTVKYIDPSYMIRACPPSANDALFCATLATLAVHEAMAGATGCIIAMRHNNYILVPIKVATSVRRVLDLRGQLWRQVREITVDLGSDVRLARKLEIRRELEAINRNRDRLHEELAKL
Alpha-galactosidase A (Homo sapiens), sequence (P06280 whole entry, looked up): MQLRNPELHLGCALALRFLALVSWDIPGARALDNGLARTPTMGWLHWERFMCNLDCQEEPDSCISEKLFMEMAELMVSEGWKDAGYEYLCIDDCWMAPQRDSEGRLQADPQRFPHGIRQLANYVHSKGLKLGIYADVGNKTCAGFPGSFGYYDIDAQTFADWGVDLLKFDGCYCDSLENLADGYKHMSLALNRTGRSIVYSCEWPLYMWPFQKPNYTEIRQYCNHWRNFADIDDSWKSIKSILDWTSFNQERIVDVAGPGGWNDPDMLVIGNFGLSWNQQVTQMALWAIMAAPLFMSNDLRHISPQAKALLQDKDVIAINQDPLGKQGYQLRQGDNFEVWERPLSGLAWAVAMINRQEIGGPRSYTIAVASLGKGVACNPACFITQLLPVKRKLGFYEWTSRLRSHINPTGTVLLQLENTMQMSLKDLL
Guanine nucleotide-binding protein G(i) subunit alpha-1 (Homo sapiens), sequence (P63096 whole entry, looked up): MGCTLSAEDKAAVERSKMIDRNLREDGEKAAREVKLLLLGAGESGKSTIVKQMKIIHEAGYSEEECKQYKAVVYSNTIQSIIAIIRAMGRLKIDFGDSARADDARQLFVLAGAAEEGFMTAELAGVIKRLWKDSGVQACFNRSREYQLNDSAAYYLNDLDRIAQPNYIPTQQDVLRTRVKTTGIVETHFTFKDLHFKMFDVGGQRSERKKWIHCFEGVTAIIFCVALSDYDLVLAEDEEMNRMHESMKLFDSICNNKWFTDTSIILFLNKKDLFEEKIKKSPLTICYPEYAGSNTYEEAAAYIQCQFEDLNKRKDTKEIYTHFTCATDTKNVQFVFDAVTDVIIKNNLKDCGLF

In the case of `CN1[C@@H]2CC[C@H]1CC(O)C2` (stereo not given in full), in assay [1], the Potency result is “inactive”.

For `c1cncc([C@H]2CCCCN2)c1`, the Potency in [1] was 7.94 µM (active).

`CCCCCCCCCc1ccc(O)cc1`: the max response in assay [2] was -9.37% and -27.9%; in assay [6], -5.72%; in [9], 0.938% (inactive); in assay [10] it was 6.94% (inactive) and 6.09% (inactive); in [11], -7.88% (inactive). Besides, the Potency result in assay [3] and in assay [7] was “inactive” in each case. Further, the compound was called inactive in assay [4], in [5] and in assay [8].

`CC[C@H]1C(=O)OC[C@H]1Cc1cncn1C`: the compound was called inactive in assay [12] and in assay [13].

In the case of `Clc1ccc([C@@H](OCCN2CCCCC2)c2ccccc2)cc1`, in [14], the Potency entry was “inactive”.

In the case of `O=C1C=C2C=C[C@H]3C[C@@]2(O1)[C@H]1CCCCN31`, in assay [1], the Potency result is “inactive”.

Consider `C[C@H](NC(C)(C)C)C(=O)c1cccc(Cl)c1`, for which the call in [15], in [16], in assay [18], in assay [12], in [19] and in assay [20] was inactive. Also, in assay [13], the result was inactive. In [17], the Potency result is “inactive”.

With `O=C1C(Cl)=C(Cl)C(=O)C(Cl)=C1Cl`, the values for the max response in assay [2] and in assay [10] were -78.9% and -6.11% (inactive), respectively. Also, the results for the Potency in [3] and in [11] were 12.6 µM (active) and 39.8 µM (active), respectively.

For `COc1cc2c(c(OC)c1OC)-c1ccc(O)c(=O)cc1[C@@H](NC(C)=O)CC2`, the Potency result in assay [1] is “inactive”.

Take `COc1ccc(C[C@H]2c3cc(OC)c(OC)cc3CCN2C)cc1OC`: the Potency result in assay [1] was “inactive”.

In the case of `CNC(=O)Oc1ccccc1OC(C)C`, the max response was 17.8% in [2]; -0.248% in [6]; -31.5% (inactive) in assay [9]; 0.062% (inactive) in assay [10]; -6.22% (inactive) in assay [11]. The Potency entry in assay [3] and in [7] was “inactive” each time. The compound was called inactive in [4], in [5] and in assay [8].
